# In PubChem BioAssay (Tox21):
# Records with an inconclusive call do not appear. Where a call stands in place of a potency, no number is given. The source made the active and inactive calls. Unless noted, the call rests on the fitted dose curve.
# What was measured:
# [1] = Nuclear factor erythroid 2-related factor 2/antioxidant responsive element (Nrf2/ARE) small molecule agonists: qHTS cell viability counter screen in human keratinocytes (AID 1919968; active means well fitted curve in the direction sought with a large enough effect in the repeat runs; an effect the other way counts as inactive or inconclusive; further: nearly all actives have a fitted effect of over 55% in size)
# In short: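 Cells of the KeratinoSens line were plated at 1,500 per well and left for 5 h before compound transfer from DMSO stocks. After a 23 h incubation (37 C, 5% CO2), CellTiter-Fluor was added. Signal was taken as fluorescence intensity 1 h later.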
# [2] = Nuclear factor erythroid 2-related factor 2/antioxidant responsive element (Nrf2/ARE) small molecule agonists: luciferase reporter gene qHTS assay in human keratinocytes (AID 1919969); further: nearly all actives have a fitted effect of over 35% in size; further: potency means the concentration at half of the fitted maximal effect
# [3] = target: Gonadotropin-releasing hormone receptor (Homo sapiens) (UniProt P30968); assay: Human gonadotropin-releasing hormone receptor (GnRHR) small molecule agonists, calcium flux assay in GnRHR-HEK293 cells (AID 1920063); further: nearly all actives have a fitted effect of over 35% in size
# Sequence of Gonadotropin-releasing hormone receptor (Homo sapiens) (P30968 whole entry, looked up): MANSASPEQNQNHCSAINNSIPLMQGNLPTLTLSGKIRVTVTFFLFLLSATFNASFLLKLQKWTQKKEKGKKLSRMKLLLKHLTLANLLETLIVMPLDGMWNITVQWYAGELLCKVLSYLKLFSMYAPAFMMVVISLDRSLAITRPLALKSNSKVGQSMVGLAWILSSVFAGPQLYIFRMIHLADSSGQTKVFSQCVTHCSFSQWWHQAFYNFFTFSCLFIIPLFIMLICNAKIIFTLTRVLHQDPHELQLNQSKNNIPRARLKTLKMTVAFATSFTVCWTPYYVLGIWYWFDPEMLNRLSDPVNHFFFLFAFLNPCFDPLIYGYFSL
# In short: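 Compounds dissolved in DMSO are pin-transferred onto dye-loaded GnRHR-HEK293 cells, which were seeded 18 h before at 37 C/5% CO2. Calcium signal is read as fluorescence intensity at 1 s intervals for 3 min.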
# [4] = G protein-coupled receptor (GPCR) small molecule agonists, calcium flux assay: HEK293 wild type cell line counter screen (AID 1920065)
# In short: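 Tox21 10K compounds, 15 concentrations each in triplicate, pin-transferred in DMSO onto dye-loaded cells; kinetic read at 480/540 nm for 3 min, 1 s intervals.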
# [5] = p53 small molecule agonists, cell-based qHTS assay with human liver microsomes: qHTS cell viability counter screen (AID 1963579); further: nearly all actives have a fitted effect of over 45% in size
# In short: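 After the 460/530 nm beta-lactamase read, CellTiter-Glo was added to the same wells and luminescence measured after 30 min at room temperature, giving viability of p53RE-bla cells treated 16 h with compounds plus microsomes and NADPH.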
# [6] = p53 small molecule agonists, cell-based qHTS assay with rat liver microsomes: qHTS cell viability counter screen (AID 1963580); further: nearly all actives have a fitted effect of over 45% in size
# In short: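 Cytotoxicity counter screen: intracellular ATP measured by CellTiter-Glo luminescence in the same wells as the beta-lactamase reporter read, on HCT-116 p53RE-bla cells exposed 16 h at 37 C to compounds with rat liver microsomes and NADPH, each 0.5 mg/mL final.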
# [7] = p53 small molecule agonists, cell-based qHTS assay: qHTS cell viability counter screen (AID 1963581); further: nearly all actives have a fitted effect of over 45% in size
# In short: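 ATP content measured by luminescence in HCT-116 p53RE-bla cells treated 16 h at 37 C, same wells as the reporter screen.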
# [8] = target: 5-hydroxytryptamine receptor 2A (Homo sapiens) (UniProt P28223); assay: 5-hydroxytryptamine receptor 2A (HTR2A) small molecule antagonists, cell-based qHTS assay (AID 1963586); further: nearly all actives have a fitted effect of over 45% in size; further: potency means the concentration at half of the fitted maximal effect
# Sequence of 5-hydroxytryptamine receptor 2A (Homo sapiens) (P28223 whole entry, looked up): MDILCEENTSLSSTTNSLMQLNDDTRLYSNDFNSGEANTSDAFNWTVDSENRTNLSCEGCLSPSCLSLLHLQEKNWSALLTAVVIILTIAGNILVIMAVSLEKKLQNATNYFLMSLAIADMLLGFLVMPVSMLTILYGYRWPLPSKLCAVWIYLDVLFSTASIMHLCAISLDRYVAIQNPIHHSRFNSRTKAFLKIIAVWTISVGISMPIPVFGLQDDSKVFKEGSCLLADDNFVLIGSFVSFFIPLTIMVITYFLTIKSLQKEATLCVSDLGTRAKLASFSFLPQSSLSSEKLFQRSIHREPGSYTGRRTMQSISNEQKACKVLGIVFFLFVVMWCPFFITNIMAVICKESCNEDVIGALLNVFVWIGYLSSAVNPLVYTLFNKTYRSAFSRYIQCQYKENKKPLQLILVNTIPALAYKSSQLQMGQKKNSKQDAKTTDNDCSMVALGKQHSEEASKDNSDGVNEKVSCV
# In short: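 CHO cells stably expressing human HTR2A were plated for 18 h at 37 C, then loaded with calcium dye for 1 h. Compounds were preincubated 5 min at room temperature before DOI (4 nM solution) was added. Kinetic fluorescence was read for 3 min.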
# [9] = target: 5-hydroxytryptamine receptor 2A (Homo sapiens) (UniProt P28223); assay: 5-hydroxytryptamine receptor 2A (HTR2A) small molecule agonists, cell-based qHTS assay (AID 1963587); further: nearly all actives have a fitted effect of over 30% in size
# In short: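 CHO cells stably expressing human HTR2A, plated 18 h, loaded with calcium dye 1 h at 37 C. Agonist mode: compounds added and intracellular calcium fluorescence recorded kinetically for 2 min at 1 sec intervals.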
# [10] = target: Muscarinic acetylcholine receptor M1 (Homo sapiens) (UniProt P11229); assay: Cholinergic receptor muscarinic 1 (CHRM1) small molecule antagonists, cell-based qHTS assay (AID 1963588); further: nearly all actives have a fitted effect of over 40% in size; further: potency means the concentration at half of the fitted maximal effect
# Sequence of Muscarinic acetylcholine receptor M1 (Homo sapiens) (P11229 whole entry, looked up): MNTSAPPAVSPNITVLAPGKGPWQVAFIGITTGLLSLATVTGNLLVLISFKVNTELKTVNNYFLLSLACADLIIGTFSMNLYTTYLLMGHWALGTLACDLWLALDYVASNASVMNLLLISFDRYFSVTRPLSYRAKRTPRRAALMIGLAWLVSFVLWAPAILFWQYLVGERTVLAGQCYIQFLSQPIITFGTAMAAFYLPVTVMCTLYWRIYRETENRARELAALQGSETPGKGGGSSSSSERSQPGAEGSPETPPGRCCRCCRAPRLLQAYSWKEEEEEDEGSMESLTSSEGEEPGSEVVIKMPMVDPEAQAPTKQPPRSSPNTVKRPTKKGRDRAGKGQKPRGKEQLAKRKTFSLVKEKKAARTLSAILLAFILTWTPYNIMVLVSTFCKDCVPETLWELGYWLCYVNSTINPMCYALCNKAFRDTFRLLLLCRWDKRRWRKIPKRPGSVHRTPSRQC
# In short: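 Compounds were tested at 15 concentrations in three independent runs. Dye-loaded CHRM1-CHO cells were exposed 5 min at room temperature before stimulation by acetylcholine added at 50nM. Intracellular calcium was read kinetically on FDSS for 3 min.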
# [11] = target: Muscarinic acetylcholine receptor M1 (Homo sapiens) (UniProt P11229); assay: Cholinergic receptor muscarinic 1 (CHRM1) small molecule agonists, cell-based qHTS assay (AID 1963589); further: nearly all actives have a fitted effect of over 35% in size
# In short: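 Homogeneous fluorescence calcium flux, agonist mode. Human M1-expressing CHO cells; compound dosed at 15 concentrations, three independent runs; signal sampled every 1 sec.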
# [12] = cAMP Responsive Elements (CRE) small molecule agonists, cell-based qHTS assay (AID 1963590)
# In short: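 HEK 293T cells stably bearing CRE-bla were plated at 2,000 cells per well and rested 18 h. Compounds, positive controls or DMSO were added for 3 h at 37 C. LiveBLAzer B/G substrate was then loaded for 2 h at room temperature.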
# [13] = target: D(2) dopamine receptor (Homo sapiens) (UniProt P14416); assay: Dopamine D2 receptor (DRD2) small molecule antagonists, cell-based qHTS assay (AID 1963595; active means well fitted inhibition curve with a large enough effect in the signal ratio in the repeat runs, with a control signal flat; the % refers to the signal ratio)
# Sequence of D(2) dopamine receptor (Homo sapiens) (P14416 whole entry, looked up): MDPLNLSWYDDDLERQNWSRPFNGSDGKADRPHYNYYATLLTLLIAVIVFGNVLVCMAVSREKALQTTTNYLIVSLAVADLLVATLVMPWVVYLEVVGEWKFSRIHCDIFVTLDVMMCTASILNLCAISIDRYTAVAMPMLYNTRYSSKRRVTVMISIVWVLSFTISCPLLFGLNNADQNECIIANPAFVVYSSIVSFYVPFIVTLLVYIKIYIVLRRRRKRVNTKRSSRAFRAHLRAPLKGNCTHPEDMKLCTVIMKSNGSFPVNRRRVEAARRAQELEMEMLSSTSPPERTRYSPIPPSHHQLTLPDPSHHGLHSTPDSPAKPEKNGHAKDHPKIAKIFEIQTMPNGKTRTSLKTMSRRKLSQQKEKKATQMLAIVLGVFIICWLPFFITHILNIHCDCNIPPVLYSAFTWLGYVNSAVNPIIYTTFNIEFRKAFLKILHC
# In short: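 Antagonism was scored as restored cAMP in HEK293-DRD2 cells. These cells were stimulated with 200 nM NKH477 and 12 nM quinpirole for 30 min at room temperature, in the presence of 0.1 mM Ro20-1724.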
# [14] = p53 small molecule agonists, cell-based qHTS assay with human liver microsomes (AID 1963577);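 further: p53 response element beta-lactamase reporter cells with liver microsomes plus NADPH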
# In short: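 Steps: plate p53RE-bla cells, incubate 5 h at 37 C; add compound in DMSO; add microsomes (0.5 mg/mL final) and NADPH (0.5 mg/mL final); incubate 16 h at 37 C; add LiveBLAzer, 2 h RT; read fluorescence.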
# [15] = p53 small molecule agonists, cell-based qHTS assay with rat liver microsomes (AID 1963578)
# In short: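 Metabolic activation is supplied by rat liver microsomes with NADPH (each 0.5 mg/mL final). p53RE-bla cells incubate with compound 16 h at 37 C; reporter activity is measured by LiveBLAzer fluorescence.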
# [16] = cAMP Responsive Elements (CRE) small molecule antagonists, cell-based qHTS assay (AID 1963591; active means well fitted inhibition curve with a large enough effect in the signal ratio in the repeat runs, not every such curve was filed as active; the % refers to the signal ratio)
# In short: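 First, CRE-bla HEK293T cells settled 18 h at 37 C. Next, compound and 0.25 uM final NKH477 were applied for 3 h. Last, LiveBLAzer B/G substrate was loaded for 2 h at room temperature.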
# [17] = target: Beta-2 adrenergic receptor (Homo sapiens) (UniProt P07550); assay: Adrenergic beta2 receptor (ADRB2) small molecule antagonists, cell-based qHTS assay (AID 1963592); further: series mostly up to about 92 µM; nearly all actives have a fitted effect of over 50% in size
# Sequence of Beta-2 adrenergic receptor (Homo sapiens) (P07550 whole entry, looked up): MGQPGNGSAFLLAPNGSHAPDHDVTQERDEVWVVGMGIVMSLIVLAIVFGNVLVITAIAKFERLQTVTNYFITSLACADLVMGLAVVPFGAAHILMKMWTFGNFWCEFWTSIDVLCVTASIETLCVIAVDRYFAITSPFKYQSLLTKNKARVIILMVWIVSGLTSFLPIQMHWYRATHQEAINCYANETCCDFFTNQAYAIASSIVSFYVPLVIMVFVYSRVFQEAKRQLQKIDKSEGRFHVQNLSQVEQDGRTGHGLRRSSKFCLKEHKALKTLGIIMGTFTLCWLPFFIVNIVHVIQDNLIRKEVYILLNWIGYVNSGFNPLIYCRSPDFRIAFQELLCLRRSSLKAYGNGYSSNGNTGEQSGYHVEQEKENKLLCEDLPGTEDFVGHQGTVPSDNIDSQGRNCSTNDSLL
# In short: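 Assay format: CHO-ADRB2 cells, 18-20hr seeding at 37C/5% CO2, then compound plus 1nM isoproterenol agonist mix for 0.5hr RT. Homogeneous time-resolved fluorescence cAMP detection after 1hr, expressed as 665/615 nm ratio.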
# [18] = target: D(2) dopamine receptor (Homo sapiens) (UniProt P14416); assay: Dopamine D2 receptor (DRD2) small molecule agonists, cell-based qHTS assay (AID 1963594); further: nearly all actives have a fitted effect of over 35% in size
# In short: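 HEK293 cells stably expressing human DRD2, pre-treated with PDE inhibitor Ro20-1724 (0.1 mM final) and compound 10 min at room temperature, then stimulated with NKH477 (200nM […]) for 30 min. cAMP read by HTRF (665/620 nm).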
# [19] = target: KiSS-1 receptor (Homo sapiens) (UniProt Q969F8); assay: Human kisspeptin (KISS1R) small molecule agonists, calcium flux assay in KISS1R-HEK293 cells (AID 1920064; active means well fitted curve in the direction sought with a large enough effect in the repeat runs; an effect the other way counts as inactive or inconclusive)
# Sequence of KiSS-1 receptor (Homo sapiens) (Q969F8 whole entry, looked up): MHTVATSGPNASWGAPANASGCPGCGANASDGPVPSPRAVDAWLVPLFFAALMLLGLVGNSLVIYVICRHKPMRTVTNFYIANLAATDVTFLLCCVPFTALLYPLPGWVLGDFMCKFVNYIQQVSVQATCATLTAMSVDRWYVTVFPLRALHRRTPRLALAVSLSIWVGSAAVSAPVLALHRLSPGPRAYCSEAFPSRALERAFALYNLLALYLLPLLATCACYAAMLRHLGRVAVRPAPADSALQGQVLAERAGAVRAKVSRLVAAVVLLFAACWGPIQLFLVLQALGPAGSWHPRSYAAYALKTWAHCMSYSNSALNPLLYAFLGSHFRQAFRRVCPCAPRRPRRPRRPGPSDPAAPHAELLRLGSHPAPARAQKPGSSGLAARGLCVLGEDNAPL
# In short: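 Cell line: HEK293, stable human KISS1R. Dye loading 1 h at 37 C after 18 h culture. Read: kinetic fluorescence, 480/540 nm, 3 min at 1 s intervals.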
# [20] = p53 small molecule agonists, cell-based qHTS assay (AID 1963582; active means well fitted activation curve with a large enough effect in the signal ratio in the repeat runs, not every such curve was filed as active; the % refers to the signal ratio)
# In short: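 16 h compound exposure (37 C) of p53 response element–bla cells, preceded by 5 h recovery at 37 C/5% CO2; read-out via LiveBLAzer B/G FRET substrate, 2 h RT, fluorescence intensity.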
Compound,Potency [1],Potency [2],Potency [3],Potency [4],Potency [5],Potency [6],Potency [7],Potency [8],Potency [9],Potency [10],Potency [11],Potency [12],Potency [13],Potency [14],Potency [15],Potency [16],Potency [17],Potency [18],Potency [19],Potency [20]
CC1(C)COP(Oc2ccccc2)OC1,inactive,inactive,inactive,inactive,inactive,inactive,inactive,inactive,inactive,inactive,inactive,inactive,inactive,,,,,,,
O=C(Cl)c1ccc(Cl)cc1,inactive,inactive,inactive,inactive,inactive,inactive,inactive,inactive,inactive,inactive,inactive,inactive,,inactive,inactive,inactive,inactive,inactive,,
CCOP(=S)(OCC)SC(CCl)N1C(=O)c2ccccc2C1=O (stereo unspecified),inactive,30.6 µM (active),inactive,inactive,inactive,inactive,inactive,inactive,inactive,,inactive,,inactive,,,,,inactive,,
CCN(CC)C(=O)[C@@H]1C=C2c3cccc4[nH]cc(c34)C[C@H]2N(C)C1,inactive,inactive,,inactive,inactive,inactive,inactive,inactive,,inactive,,,,inactive,inactive,,,,inactive,inactive
CO/N=C(/C1=NOCCO1)c1ccccc1Oc1ncnc(Oc2ccccc2Cl)c1F,inactive,inactive,inactive,inactive,inactive,inactive,,,inactive,inactive,inactive,,inactive,,inactive,inactive,inactive,,,
O=C(O)CC(Cl)C(=O)O (stereo unspecified),inactive,inactive,,inactive,inactive,inactive,inactive,inactive,inactive,,inactive,inactive,inactive,inactive,inactive,,,inactive,inactive,inactive
O=C(NC(=O)c1c(F)cccc1F)Nc1ccc(OC(F)(F)C(F)OC(F)(F)F)c(Cl)c1 (stereo unspecified),inactive,inactive,inactive,inactive,inactive,inactive,inactive,inactive,inactive,inactive,inactive,inactive,,,,,inactive,inactive,,
Clc1ccccc1N1CCNCC1,inactive,inactive,inactive,inactive,,inactive,,1.16 µM (active),,inactive,inactive,inactive,inactive,,inactive,inactive,,inactive,,inactive
COc1cccc(C(=O)NN(C(=O)c2cc(C)cc(C)c2)C(C)(C)C)c1C,inactive,inactive,inactive,inactive,inactive,inactive,inactive,inactive,inactive,14.9 µM (active),inactive,,inactive,,inactive,,inactive,inactive,,inactive
Cc1c(Cl)c(=O)oc2cc(OP(=O)(OCCCl)OCCCl)ccc12,inactive,inactive,inactive,inactive,inactive,inactive,inactive,inactive,inactive,inactive,inactive,,inactive,,,,inactive,,,inactive
CC(C)=CC1C(C(=O)OC(C#N)c2cccc(Oc3ccccc3)c2)C1(C)C (stereo unspecified),inactive,inactive,inactive,,,inactive,inactive,inactive,inactive,inactive,inactive,inactive,inactive,,,inactive,inactive,inactive,,
O=C(CCCCl)c1ccc(F)cc1,inactive,inactive,inactive,inactive,inactive,inactive,,inactive,inactive,inactive,inactive,inactive,inactive,,inactive,inactive,inactive,,,inactive
